In PubChem BioAssay AID372 (MTDP, 2006) one finds inhibition data, which are given here for 85 compounds.

Molecules are shown by their SMILES. The campaign covered roughly 100,000 compounds. About 770 (0.77%) were called active. This is one part of a sample in which actives are shown more often than they occur. Rule as the data show it: active = inhibition above about 50%; inactive = the rest.

What is called inhibition is the percentage by which the read-out fell short of the control.

This test deals with Gag-Pol polyprotein (Human immunodeficiency virus type 1 group M subtype B (isolate HXB2)) (UniProt P04585). Description: RNase H inhibition, HIV 1 Gag Pol polyprotein, FRET biochemical assay, screening (AID 372). Conditions: HIV-1 RT RNase H, FRET RNA/DNA substrate fluorescence; at 10 µM; active compounds read high.
Regarding `O=C(N=Nc1c(O)n(CN2CCCCCC2)c2ccc(Br)cc12)c1cccnc1`, the inhibition is 5% (inactive).

In the case of `Cc1ccc(-c2n[nH]c(=S)n2N=Cc2ccc(Cl)c(Cl)c2)cc1`, the inhibition is 18% (inactive). The value for `C[n+]1ccc(C(=O)N/N=C/c2ccc(Cl)cc2Cl)cc1` was 0% (inactive). Turning to `O=C(Cn1c(NCCO)nc2ccccc21)c1cccc(Br)c1`, the inhibition is 3% (inactive). On to `O=C(NCCN1CCOCC1)c1cc2nc(-c3ccc(Cl)cc3)cc(C(F)(F)F)n2n1`, for which the inhibition was 0% (inactive). `CC1CCN(Cc2c(O)ccc3c(=O)c(-c4ccc(Cl)cc4)coc23)CC1`: the inhibition was 0% (inactive). The value for `Cc1ccc(-n2c(C)cc(/C=C3/SC(=S)NC3=O)c2C)cc1` was 5% (inactive); that for `Cc1ccc2nc(-c3ccc(NC(=O)CCc4ccccc4)cc3)sc2c1` was 5% (inactive). The value for `COc1ccc(N(CC(=O)NCCSCc2ccc(Cl)cc2)S(C)(=O)=O)cc1Cl` was 38% (inactive); that for `COC(=O)c1c(NC(=O)c2ccccc2C)sc2c1CCC(C)C2` (stereo not given) was 12% (inactive); that for `COc1ccc(-c2n[nH]c(=S)n2N=C/C(Br)=C/c2ccccc2)cc1` was 21% (inactive). The value for `Cn1cccc1/C=C1/C(=O)NC(=S)N(c2cccc(Cl)c2)C1=O` was 31% (inactive); that for `Cc1cc(Cl)ccc1NC(=O)CN(c1cccc(Br)c1)S(C)(=O)=O` was 12% (inactive); that for `O=[N+]([O-])c1ccccc1S(=O)(=O)Nc1ccc(S(=O)(=O)N2CCCCC2)cc1` was 0% (inactive).

For `COc1ccc(C(=O)Nc2ccc(/C=C/C(=O)c3ccccc3)cc2)cc1`, the inhibition is 8% (inactive).

As to `O=C1/C(=C\c2ccc(-c3ccc([N+](=O)[O-])cc3)o2)SC(=S)N1c1ccc(O)cc1`, the inhibition was 52% (active). Turning to `COc1ccc(Br)cc1C(=O)NC(=S)Nc1ccc(Cl)cn1`, the inhibition is 53% (active).

As to `O=C(NNC(=O)c1sc2cc(F)ccc2c1Cl)Nc1ccc(Cl)cc1`, the inhibition was 57% (active). Take `Nc1ccc(-c2ccc(N3C(=O)c4cccc5c(C(=O)c6ccccc6)ccc(c45)C3=O)cc2)cc1`: the inhibition is 51% (active).

`O=C(NC(=S)Nc1ccc(-c2nc3ccccc3s2)cc1)c1ccc([N+](=O)[O-])cc1`: the inhibition was 38% (inactive). The value for `O=C(Nc1ccccc1C#Cc1ccccc1)c1ccc(-c2ccccc2)cc1` was 0% (inactive); that for `Cc1ccc(S(=O)(=O)Oc2cccc(/C=C3\SC(=S)NC3=O)c2)cc1` was 53% (active); that for `CCOC(=O)C1=C(O)/C(=C/c2ccc(O)c(OCC)c2)SC1=Nc1ccccc1` was 20% (inactive). The value for `O=C1c2ccccc2C(=O)N1CC(O)Cn1c2ccc(Br)cc2c2cc(Br)ccc21` (stereo not given) was 16% (inactive); that for `CCc1c(C)sc(NC(=O)C2CC3CCC2C3)c1C#N` (stereo not given) was 21% (inactive); that for `CCC(Oc1ccccc1)C(=O)Nc1cc(OC)c(Cl)cc1OC` (stereo not given) was 12% (inactive). For `COc1cccc(-c2nc3cc(NC(=O)/C=C\c4ccccc4)ccc3o2)c1`, the inhibition was 62% (active). Then `CC(=O)c1ccc(-n2c(C)ccc2C)cc1`, with 0% (inactive). Consider `O=C(Nc1ccc(Cl)cc1)Nc1ccc(-c2ccc(NC(=O)Nc3ccc(Cl)cc3)cc2)cc1`, for which the inhibition is 57% (active). As for `O=C1N=C(N2CCN(c3ccccc3)CC2)S/C1=C\c1ccc(OCc2ccccc2)cc1`, the inhibition is 1% (inactive).

With `Cc1ccc(/C=N/NC(=O)c2ccc(F)cc2)s1`, the inhibition was 7% (inactive). On to `Cc1ccc(N(CC(=O)NC2CCCC2)S(=O)(=O)c2ccc(F)cc2)cc1`, for which the inhibition is 5% (inactive). Regarding `Cn1c(-c2nc3ccccc3n2C)nc2ccccc21`, the inhibition is 13% (inactive). For the compound `N#C/C(=C/c1ccc(-c2ccccc2[N+](=O)[O-])o1)C(=O)NCc1ccccc1`, the inhibition is 27% (inactive). Consider `CCOc1ccccc1OCCCCOc1c(Cl)cc(C)cc1Cl`, for which the inhibition is 23% (inactive).

With `Oc1ccc(-c2cc(-c3ccc(O)cc3)nc(-c3ccccc3)n2)cc1`, the inhibition was 31% (inactive). Regarding `COC(=O)c1ccc(/C=C2\N=C(c3ccc(F)cc3)OC2=O)cc1`, the inhibition was 0% (inactive).

For `O=C1NC(=S)S/C1=C/c1cccc(OCc2ccccc2Cl)c1`, the inhibition is 42% (inactive).

`Cc1cc(NS(=O)(=O)c2ccc(NC(=S)NC(=O)c3ccc(Br)cc3)cc2)no1`: the inhibition is 1% (inactive). The value for `O=C(NC(=S)Nc1cc([N+](=O)[O-])ccc1Cl)c1cccc2ccccc12` was 51% (active). Then `COc1ccc(CNC(=O)C(=O)Nc2cc(C)ccc2OC)cc1`, with 30% (inactive); and `CC1=C(C)CC(C(=O)Nc2ccc(Br)cc2)C(C(=O)O)C1` (stereo not given), with 8% (inactive). The value for `O=c1oc2cc(OCc3c(F)cccc3Cl)ccc2cc1-c1ccccn1` was 8% (inactive); that for `Cc1ccc2nc(-c3ccc(NC(=O)/C=C\c4ccccc4)cc3)oc2c1` was 40% (inactive).

In the case of `O=C(Nc1ccccn1)c1ccc2c(c1)C(=O)N(c1cccc3c(N4C(=O)c5ccc(C(=O)Nc6ccccn6)cc5C4=O)cccc13)C2=O`, the inhibition is 2% (inactive). Consider `COc1ccc(C2CC(=O)C3=C(C2)NC(C)=C(C(=O)OCC(C)C)C3c2cc3c(cc2Cl)OCO3)cc1` (stereo not given), for which the inhibition is 10% (inactive). The value for `CCOC(=O)C1=C(CC)OC(N)=C(C#N)C1c1cccs1` (stereo not given) was 30% (inactive); that for `O=C(/C=C\Nc1ccccn1)c1ccc(Cl)cc1` was 9% (inactive); that for `Cc1ccc2nc(-c3ccc(NC(=O)Cc4ccccc4)cc3)sc2c1` was 52% (active). Then `COc1ccc(C(=O)/C=C/NCC(=O)c2ccccc2)cc1`, with 19% (inactive); and `Cc1cc(/C=C2\C(=O)NC(=S)N(c3cccc(Cl)c3)C2=O)c(C)n1-c1ccc(Cl)cc1`, with 40% (inactive). Regarding `O=C(Cc1ccc(Cl)cc1)Nc1ccc(-c2nc3cc(Cl)cc(Cl)c3o2)cc1`, the inhibition was 50% (active). Take `O=C1c2ccc3c4c(ccc(c24)C(=O)N1/N=C/c1ccco1)CC3`: the inhibition is 3% (inactive). As for `Cc1cccc(/C=C2\C(=O)NC(=O)N(c3cccc(Br)c3)C2=O)c1`, the inhibition was 10% (inactive). As for `COc1ccc(S(=O)(=O)N(CCc2ccccc2)CC(=O)NC2CCCCC2)cc1`, the inhibition is 4% (inactive).

On to `COc1cccc(COc2cc3oc(=O)c4c(c3cc2Cl)CCCC4)c1`, for which the inhibition was 12% (inactive). The value for `COc1ccc(C(=O)NC(=S)Nc2ccc(Cl)cn2)cc1Br` was 23% (inactive); that for `O=C1CC(c2ccccc2)CC(O)=C1C=NCCN1CCNCC1` (stereo not given) was 0% (inactive); that for `O=C(COc1ccc(Cl)cc1Cl)Nc1ccc(-c2nc3ccccc3s2)c(O)c1` was 27% (inactive). For the compound `O=C(c1c(Cl)cccc1Cl)N1CCN(c2ccc(F)cc2)CC1`, the inhibition is 54% (active). The value for `COC(=O)c1c(NC(=O)c2cc(-c3ccc(Cl)s3)nc3ccccc23)sc2c1CCC(C(C)(C)C)C2` (stereo not given) was 1% (inactive); that for `COc1ccccc1/C=C(\C#N)C(N)=O` was 0% (inactive). The value for `COc1ccc(C(=O)NC(=S)Nc2cccc(-c3nc4cc(Cl)ccc4o3)c2)cc1[N+](=O)[O-]` was 23% (inactive). The value for `Cc1cccc(-n2c(C)cc(/C=C3/SC(=S)NC3=O)c2C)c1` was 56% (active); that for `Cc1nn(CC(=O)Nc2ccc(Cl)cc2Cl)c(C)c1[N+](=O)[O-]` was 0% (inactive).

Take `C=CCNC(=S)Nc1ccc2nc3c4ccccc4c4ccccc4c3nc2c1`: the inhibition is 24% (inactive). On to `COc1ccc(NC(=O)c2c(-c3c(Cl)cccc3Cl)noc2C)c([N+](=O)[O-])c1`, for which the inhibition was 1% (inactive). For `O=C(NC(=S)Nc1cc([N+](=O)[O-])ccc1F)c1cccc(I)c1`, the inhibition is 4% (inactive). As for `CC(=O)c1cccc(N/C=C\C(=O)c2ccc(Cl)c(Cl)c2)c1`, the inhibition is 10% (inactive). Then `COc1ccc2c(c1)CC/C(=C\c1ccc([N+](=O)[O-])cc1)C2=O`, with 4% (inactive); and `CCc1ccc(-c2nc3cc(NC(=O)Cc4ccc(Cl)cc4)ccc3o2)cc1`, with 25% (inactive); and `COc1cc(C(=O)Nc2ccc(Cc3ccncc3)cc2)cc(OC)c1OC`, with 56% (active). Regarding `CCn1c2ccccc2c2ccc(-c3nn(-c4ccccc4)cc3C=O)cc21`, the inhibition is 11% (inactive). Then `CC1=NN(c2ccc(S(N)(=O)=O)cc2)C(=O)/C1=C\c1ccc(-c2cccc([N+](=O)[O-])c2)o1`, with 57% (active). Turning to `Cc1ccc(S(=O)(=O)Oc2cccc(/C=C3\SC(N)=NC3=O)c2)cc1`, the inhibition is 15% (inactive). Consider `CN1C(=O)NC(=O)/C(=C/c2ccc(-c3ccc([N+](=O)[O-])cc3Cl)o2)C1=O`, for which the inhibition is 55% (active). The value for `O=C(/C=C/c1ccccc1)Nc1ccc(-c2nnc(-c3ccco3)o2)cc1` was 0% (inactive); that for `N#C/C(=C/c1ccccc1OCc1ccccc1F)c1ccc([N+](=O)[O-])cc1` was 54% (active).

As to `CCN1C(=O)NC(c2ccc(Br)cc2)C(C(=O)OCCOC)=C1C` (stereo not given), the inhibition was 0% (inactive). With `COc1cccc(C2/C(=C(\O)c3ccc(Cl)cc3)C(=O)C(=O)N2CCCCCC(=O)O)c1` (stereo not given), the inhibition is 16% (inactive).

In the case of `COc1ccc(-c2csc(/C(C#N)=C\Nc3cccc(Cl)c3Cl)n2)cc1OC`, the inhibition was 51% (active). Turning to `COC(=O)C1=C(C(=O)OC)SC(=C2C(=S)C(C)(C)Nc3ccc(C(c4ccccc4)(c4ccccc4)c4ccccc4)cc32)S1`, the inhibition is 53% (active).

In the case of `O=C(O)c1ccc(C(=O)Nc2ccccc2Oc2ccccc2)c(C(=O)O)c1`, the inhibition is 6% (inactive). Then `COc1ccc(Cl)cc1/C=C1\C(=O)NC(=S)N(c2cccc(Cl)c2Cl)C1=O`, with 8% (inactive); and `Oc1ccccc1C(=S)N1CCOCC1`, with 24% (inactive).
